# Assay results: PubChem BioAssay
# Unmarked numbers belong to inactive results. Active and inactive are the calls of the source. Unless noted, no stated cut-off is given here; in the data, active means inhibition above about 44%; inactive means the rest.
# How the values were obtained:
# [1] = StAR promoter reporter inhibitors, counter-screen for LRH-1 inverse agonist project, cell-based, luminescence, high throughput (AID 651611; in the data active means inhibition above about 28%); conditions: StAR promoter luciferase reporter counterscreen, at 3.6 µM, active compounds read high
# [2] = target: Nuclear receptor subfamily 5 group A member 2 (Homo sapiens) (UniProt O00482); test: LRH-1 (NR5A2) inverse agonists, retest, confirmation, cell-based, luminescence (AID 651613; in the data active means inhibition above about 42%;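 further: HEK293T cells co-transfected with LRH-1 and StAR promoter luciferase reporter; 0% = vehicle wells and 100% = parental cells lacking receptor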); conditions: cell-based LRH-1 luciferase reporter, inverse agonism; at 3.6 µM; active compounds read high
# [3] = target: Steroidogenic factor 1 (Homo sapiens) (UniProt Q13285); test: SF1 (NR5A1) inverse agonists, counter-screen for LRH-1 inverse agonist project, cell-based, luminescence, high throughput (AID 651614); conditions: cell-based SF1 luciferase reporter, at 3.6 µM, active compounds read high;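 further: cells cotransfected with StAR promoter reporter and SF1 expression vector; 0% = vehicle on cells with receptor and 100% = vehicle on cells lacking receptor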
# [4] = VP16 transactivation reporter inhibitors, counter-screen for LRH-1 inverse agonist project, cell-based, luminescence, high throughput (AID 651615; in the data active means inhibition above about 33%); conditions: Gal4-VP16 luciferase reporter cells, at 3.6 µM, active compounds read high
# Chain of Steroidogenic factor 1 (Homo sapiens) (Q13285 whole entry, looked up, the tested form may be a part): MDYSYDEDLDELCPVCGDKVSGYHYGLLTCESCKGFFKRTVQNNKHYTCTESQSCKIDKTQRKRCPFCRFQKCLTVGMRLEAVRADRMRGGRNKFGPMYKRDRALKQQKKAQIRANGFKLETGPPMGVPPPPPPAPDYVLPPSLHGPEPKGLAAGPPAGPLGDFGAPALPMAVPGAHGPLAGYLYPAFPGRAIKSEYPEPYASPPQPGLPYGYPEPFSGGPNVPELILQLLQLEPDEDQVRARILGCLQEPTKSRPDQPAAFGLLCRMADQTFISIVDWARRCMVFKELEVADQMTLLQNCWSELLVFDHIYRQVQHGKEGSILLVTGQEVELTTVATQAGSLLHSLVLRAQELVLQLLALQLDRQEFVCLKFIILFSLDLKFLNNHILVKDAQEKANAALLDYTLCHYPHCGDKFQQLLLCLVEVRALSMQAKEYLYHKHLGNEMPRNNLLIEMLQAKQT
# Chain of Nuclear receptor subfamily 5 group A member 2 (Homo sapiens) (O00482 whole entry, looked up): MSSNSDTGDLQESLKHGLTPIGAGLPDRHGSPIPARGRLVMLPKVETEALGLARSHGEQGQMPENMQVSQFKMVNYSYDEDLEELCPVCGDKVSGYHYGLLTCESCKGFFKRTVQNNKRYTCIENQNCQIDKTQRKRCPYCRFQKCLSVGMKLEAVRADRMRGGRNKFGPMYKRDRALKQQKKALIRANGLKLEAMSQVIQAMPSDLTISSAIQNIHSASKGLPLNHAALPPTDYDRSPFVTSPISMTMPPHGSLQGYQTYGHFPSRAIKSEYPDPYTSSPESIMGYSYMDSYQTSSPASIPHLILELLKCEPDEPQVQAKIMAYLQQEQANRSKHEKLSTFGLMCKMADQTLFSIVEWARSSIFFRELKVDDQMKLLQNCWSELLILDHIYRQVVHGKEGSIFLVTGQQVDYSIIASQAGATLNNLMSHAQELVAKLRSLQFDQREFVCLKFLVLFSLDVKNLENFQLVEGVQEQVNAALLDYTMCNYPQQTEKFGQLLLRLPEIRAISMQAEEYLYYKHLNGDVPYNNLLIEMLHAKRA
Structure (SMILES),inhibition [1],inhibition [2],inhibition [3],inhibition [4]
O=C(CSc1ncccc1-c1nc2ccccc2[nH]1)Nc1ccc2c(c1)OCCO2,-8.79%,-2.1%,5.63%,-15.5%
CCOc1cc(S(=O)(=O)NCc2ccncc2)ccc1Cl,21.4%,56.6% (active),57.9% (active),55.6% (active)
O=C(Cn1ncc2c([nH]c3ccccc32)c1=O)Nc1ccc(CN2CCCCC2)cc1,5.26%,60.9% (active),62.4% (active),-4.27%
CN1CCN(c2ccccc2NC(=O)c2ccc(-c3cccc([N+](=O)[O-])c3)o2)CC1,11.9%,42.9% (active),49.6% (active),2.32%
CC(C)CC1(C)NC(=O)N(CC(=O)Nc2ccc3c(c2)OCCO3)C1=O (stereo unspecified),16.7%,54.2% (active),53% (active),7.91%
COc1cc(N)c2ncccc2c1Cl,-0.07%,17.4%,11.9%,10.7%
Cc1cc(O)c(NC(=O)c2cc([N+](=O)[O-])ccc2Cl)cc1C,35% (active),53.6% (active),58.8% (active),-8.66%
O=C(CSc1cc(Cl)ccc1Cl)Nc1ccc(N2CCOCC2)cc1,1.91%,63.9% (active),65.3% (active),3.31%
CCOC(=O)C1CCCN(S(=O)(=O)c2ccc(S(=O)(=O)N(CC)CC)cc2)C1 (stereo unspecified),18.1%,60.3% (active),54.5% (active),49.5% (active)
Cc1cc(=O)oc2cc(OCC(=O)N3CCN(C(=O)C4COc5ccccc5O4)CC3)ccc12 (stereo unspecified),21.1%,49% (active),42.1%,-11%
COc1ccc(NC(=O)CN2C(=O)C(C)SC(C)C2=O)c(OC)c1 (stereo unspecified),4.55%,44% (active),49% (active),11.3%
O=C(COC(=O)c1ccc(Br)o1)Nc1ccc2c(c1)OCCO2,22%,59.4% (active),63.1% (active),1.94%
O=C(COC(=O)c1ccc(Br)cc1)Nc1ccccc1Br,9%,50.5% (active),50.1% (active),1.81%
Cc1cc(C(=O)CSc2nnnn2-c2ccccc2)c(C)n1-c1ccc2c(c1)OCO2,0.11%,42.3% (active),28.5%,27.6%
O=[N+]([O-])c1ccc(N2CCCCC2)nc1N1CCCCC1,-13.2%,54.5% (active),51.2% (active),13.4%
O=C(Nc1cc(Cl)ccc1-n1cncn1)c1ccc([N+](=O)[O-])s1,23.2%,68.4% (active),69.2% (active),-10.3%
Cc1c(NC(=O)c2ccc([N+](=O)[O-])o2)cccc1-c1nc2ncccc2o1,13.3%,66.2% (active),58.7% (active),-13.2%
O=C(CCl)NCCN1C(=O)S/C(=C\c2cccnc2)C1=O,10.2%,55.9% (active),57.4% (active),-3.37%
COc1ccc(/C=C/C(=O)c2cc(F)ccc2OC(=O)c2ccccc2C)cc1OC,52.9% (active),41.1%,44.9% (active),40.4% (active)
COc1ccc(C2=NS(=O)(=O)N(C)C(C(=O)N3CCc4ccccc4C3)=C2)cc1OC,5.52%,43% (active),46.2% (active),24.2%
O=C(NCc1ccco1)c1ccc([N+](=O)[O-])o1,7.6%,60.5% (active),59.6% (active),-13.8%
NC(=S)Nc1ccc(Oc2ccc(NC(N)=S)cc2)cc1,5.35%,31.2%,40%,-6.09%
O=C(Nc1ccc(N2CCN(C(=O)c3ccco3)CC2)cc1)c1ccc2c(c1)OCO2,23.4%,48.3% (active),50.7% (active),60.5% (active)
Cc1nc2ccccc2n1/N=C/c1ccc([N+](=O)[O-])o1,16.3%,70.9% (active),68.1% (active),15%
